“And” between values parts separate entries of the source, which are not always exact repeats. Identical values can stand only once. The whole screen tested about 310,000 compounds, of which about 1,200 (0.39%) were called active. The rule behind the calls is not given here. The list is a sample of the results. Potency and affinity values are given separately.

Data on 95 molecules can be found in PubChem BioAssay AID1903 (Southern Research Specialized Biocontainment Screening …, 2009).

Sequence of Large T antigen (Simian virus 40) (P03070 whole entry, looked up): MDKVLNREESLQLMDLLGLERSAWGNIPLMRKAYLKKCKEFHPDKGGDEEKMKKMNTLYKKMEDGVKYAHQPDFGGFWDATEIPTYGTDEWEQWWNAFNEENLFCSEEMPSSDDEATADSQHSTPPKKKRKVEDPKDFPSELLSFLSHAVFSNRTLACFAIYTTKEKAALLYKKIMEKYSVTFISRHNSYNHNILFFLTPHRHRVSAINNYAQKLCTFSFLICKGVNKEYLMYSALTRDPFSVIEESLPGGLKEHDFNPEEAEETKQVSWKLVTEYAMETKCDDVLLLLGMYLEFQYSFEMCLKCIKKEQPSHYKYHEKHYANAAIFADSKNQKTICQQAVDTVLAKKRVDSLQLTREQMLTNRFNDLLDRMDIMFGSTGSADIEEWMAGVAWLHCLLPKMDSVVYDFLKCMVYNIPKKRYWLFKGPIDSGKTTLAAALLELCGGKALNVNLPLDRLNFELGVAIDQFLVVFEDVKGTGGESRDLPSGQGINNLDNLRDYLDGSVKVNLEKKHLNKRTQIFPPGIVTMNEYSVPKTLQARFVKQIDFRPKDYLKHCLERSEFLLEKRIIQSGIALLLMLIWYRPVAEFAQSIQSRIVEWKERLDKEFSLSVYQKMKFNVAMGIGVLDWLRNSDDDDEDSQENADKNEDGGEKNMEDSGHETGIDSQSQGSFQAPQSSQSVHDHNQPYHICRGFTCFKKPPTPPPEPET

This assay addresses Large T antigen (Simian virus 40) (UniProt P03070). Description: TAg ATPase/helicase activity blockers – biochemical (AID 1903). Conditions: SV40 large T antigen ATPase/helicase inhibition assay; at 20 µM; hits give high values.
In general, inhibition refers to the drop in the measured response relative to a control, in per cent. Turning to `COc1ccc(-c2cc(C(=O)Nc3cccc(Cl)c3)no2)cc1`, the inhibition was 7.5% (inactive).
For the molecule `O=C(COc1ccc(F)cc1)Nc1cc(S(=O)(=O)N2CCCCC2)ccc1N1CCCCC1`, the inhibition was 16% (inactive).
Regarding `N#CC1=C2SCN(Cc3ccco3)CN2C(=O)CC1c1ccccc1F` (stereo not given), the inhibition was 21.6% (inactive).
Turning to `N#CC1=C2SCN(c3ccc(F)cc3)CN2C(=O)CC1c1cccc(F)c1` (stereo not given), the inhibition was 35.6% (inactive).
With `N#CC1=C2SCN(Cc3ccccc3)CN2C(=O)CC1c1ccccc1F` (stereo not given) the figure was 35.3% (inactive); with `N#CC1=C2SCN(Cc3ccco3)CN2C(=O)CC1c1cccc2ccccc12` (stereo not given), 24.4% (inactive); with `N#CC1=C2SCN(c3ccccc3)CN2C(=O)CC1c1c(Cl)cccc1Cl` (stereo not given), 33.9% (inactive).
Turning to `CCc1ccccc1N1CSC2=C(C#N)C(c3ccccc3F)CC(=O)N2C1` (stereo not given), the inhibition is 54.3% (inactive) and 27% (inactive).
Consider `COc1ccccc1Nc1nc(NCCO)nc(N)c1[N+](=O)[O-]`, for which the inhibition is 7.82% (inactive).
The same measure for `COc1ccc(-c2cc(-c3n[nH]c(=S)n3-c3ccccc3OC)[nH]n2)cc1`: 32.3% (inactive); for `O=c1cc(-c2ccccc2)nc(N2CCN(Cc3ccc4c(c3)OCO4)CC2)[nH]1`: 9.11% (inactive); for `O=C(N/N=C/c1cccnc1)c1cccc(N2CCCC2=O)c1`: 0.45% (inactive).
With `Cn1cccc1Cc1nnc(SCC(=O)NCCc2ccccc2)n1C` the figure was -0.6% (inactive); with `COc1ccc(C(=O)N2CCCC(Nc3ccc(F)cc3)C2)c(OC)c1` (stereo not given), 12% (inactive); with `COc1ccc(NC2CCCN(C(=O)c3ccc4nc(C)c(C)nc4c3)C2)cc1OC` (stereo not given), 26.4% (inactive).
The same measure for `COC(=O)c1cccc(C(=O)N2CCCC(Nc3ccc4c(c3)OCCO4)C2)c1` (stereo not given): 29.8% (inactive); for `Cc1ccc(NC2CCCN(C(=O)c3c(C)noc3C)C2)cc1C` (stereo not given): 21.2% (inactive).
In the case of `COc1ccc(NC2CCCN(C(=O)c3ccc4nccnc4c3)C2)cc1OC` (stereo not given), the inhibition was 32.5% (inactive).
With `COc1ccc(OC)c(C(=O)N2CCCC(Nc3ccc(F)cc3)C2)c1` (stereo not given) the figure was 23% (inactive); with `Cc1noc(C)c1C(=O)N1CCCC(Nc2ccc(C(C)C)cc2)C1` (stereo not given), -5.88% (inactive).
The same measure for `CC(C)c1ccc(NC2CCCN(C(=O)c3ccco3)C2)cc1` (stereo not given): 19.6% (inactive); for `COc1ccc(-n2cnc3cc(C(=O)NCC4CCCO4)ccc32)cc1` (stereo not given): 3.91% (inactive).
With `CN(C)CCCN(C(=O)c1ccco1)c1nc2ccc(F)cc2s1` the figure was 7.29% (inactive); with `C(=N\N1CCN(c2ccccc2)CC1)/c1ccccc1`, 8.2% (inactive).
`COC(=O)[C@@H]1C[C@H]2CC[C@H](O)C[C@H]2N1Cc1ccc(Cl)cc1`: the inhibition was 8.58% (inactive).
The same measure for `N#Cc1c(/N=C/c2ccc(-c3ccccc3C(=O)O)o2)sc2c1CCCC2`: 13.3% (inactive).
Regarding `CCOC(=O)C1CCN(C(=O)CCNC(=O)c2cc(OC)c(OC)c(OC)c2)CC1`, the inhibition is 4.64% (inactive).
With `CCOC(=O)CSc1nnc(NC(=O)c2ccco2)s1` the figure was -8% (inactive).
With `Cc1ccc(N(CC(=O)NCC2CCCO2)C(=O)Cn2nnc(-c3cccs3)n2)cc1` (stereo not given) the figure was 24.6% (inactive); with `Cc1ncc(CN2CCC(CO)(Cc3ccccc3)CC2)s1`, 2.75% (inactive).
In the case of `COc1ccc(NC2CCCN(C(=O)c3ccncc3)C2)cc1` (stereo not given), the inhibition is 51.8% (inactive).
The same measure for `COc1ccc(NC2CCCN(C(=O)c3ccc(C(C)=O)cc3)C2)cc1` (stereo not given): 46.3% (inactive); for `O=C(Nc1cccnc1)/C(N=Nc1c(Cl)cccc1Cl)=C(\O)c1ccccc1`: 0.28% (inactive); for `C/C(=N\NC(=O)CC#N)c1cc2ccc(O)cc2oc1=O`: 21.8% (inactive).
The same measure for `C/C(=N/NC(=O)c1ccncc1)c1cc2ccc(O)cc2oc1=O`: 12.9% (inactive); for `CCc1noc(C)c1C(=O)N1CCN(S(=O)(=O)c2c(C)c(C)cc(C)c2C)CC1`: 5.1% (inactive).
With `O=C(O)CCC(=O)c1cccc2ccccc12` the figure was 6.26% (inactive).
In the case of `O=C(O)c1ccccc1C(=O)c1cccc2ccccc12`, the inhibition is 8.24% (inactive).
The same measure for `CS(=O)(=O)N1CCCC(C(=O)N2CCN(c3cccc(Cl)c3)CC2)C1` (stereo not given): 9.69% (inactive); for `COc1ccccc1NC(=S)N(CCCN1CCOCC1)Cc1ccccn1`: 12.9% (inactive).
Consider `Cc1nc2ccc(S(=O)(=O)N3CCCCC3)cc2s1`, for which the inhibition is 2.61% (inactive).
The same measure for `CSc1nc2ccc(S(=O)(=O)N3CCCCC3)cc2s1`: 4.61% (inactive).
As to `COc1ccc(NC(=O)CC2C(=O)N(c3ccc(F)cc3)C(=S)N2NC(=O)c2ccc(Cl)cc2)cc1` (stereo not given), the inhibition was 8.76% (inactive).
With `O=C(Nc1ccccc1)c1cccc(N2C(=O)CCC2=O)c1` the figure was 5.21% (inactive).
With `COc1cc(C(=O)Nc2ccncc2)cc(OC)c1OC` the figure was 5.76% (inactive); with `CC(C)Oc1ccc(NC(=O)c2ccncc2)cc1`, 3.7% (inactive).
With `COc1cc(C(=O)Nc2ccc(Nc3ccccc3)cc2)cc(OC)c1OC` the figure was 12.4% (inactive); with `CN(C)c1ccc(NC(=O)c2ccc3nsnc3c2)cc1`, 18.4% (inactive); with `O=C(Nc1ccc(Br)cc1)c1cccc(N2C(=O)CCC2=O)c1`, 7.57% (inactive).
`CCCOc1ccc(C(=O)Nc2ccc(N(C)C)cc2)cc1`: the inhibition was 32% (inactive).
With `O=C(Nc1ccc(F)cc1)c1ccc2nc[nH]c2c1` the figure was 7.49% (inactive); with `COc1ccc(-c2cc(=O)c3cc(OC)c(OC)cc3[nH]2)cc1`, 3.81% (inactive).
The same measure for `Cc1ccc(/C=C(\NC(=O)c2ccccc2)C(=O)NCC2CCCO2)o1` (stereo not given): 6.08% (inactive); for `O=C(COc1ccc(C(=O)c2ccccc2)cc1)NC1CCCCCC1`: -8.94% (inactive).
With `NC(N)=Nc1nc2ccc(Cl)cc2c(=O)[nH]1` the figure was 11.5% (inactive); with `COc1ccc(NC(=O)/C=C/c2ccc(OC(F)F)cc2)cn1`, 9.9% (inactive); with `COc1ccc(N2CCN(C(=O)CN3C(=O)NC(c4ccc(OC)cc4)(c4ccc(OC)cc4)C3=O)CC2)cc1`, 6.64% (inactive).
For `Cc1cc(=O)n(CC=C(Cl)Cl)c2ccccc12`, the inhibition is -7.91% (inactive).
The same measure for `NC(=S)N/N=C/c1ccccc1`: 13% (inactive); for `NC(=S)NN=C1c2ccccc2-c2ccccc21`: 7.35% (inactive); for `CC(=O)Nc1ccc(NC(=O)CS(=O)(=O)c2cn(CC(=O)N3CCCC3)c3ccccc23)cc1`: 14% (inactive).
With `Cc1ccc(-n2nc(C)c(NC(=O)CCl)c2C)cc1` the figure was 9.64% (inactive); with `CC(C)CCNC(=O)c1cccc(S(=O)(=O)N2CCc3ccccc32)c1`, 11.5% (inactive); with `COC(=O)c1c(NC(=O)COC(=O)c2ccccn2)sc(C)c1C`, 11.7% (inactive).
`COc1cc(-c2nnc(SCc3cc(=O)oc4cc(C)ccc34)o2)cc(OC)c1OC`: the inhibition is 0.12% (inactive).
Consider `COc1cc(-c2nnc(SCc3ccccc3Cl)o2)cc(OC)c1OC`, for which the inhibition was 4.19% (inactive).
Consider `COc1ccccc1-c1nc2c(c(SCC(=O)N3CCCCC3)n1)Cc1c(CO)cnc(C)c1O2`, for which the inhibition is 4.68% (inactive).
With `Cc1sc2ncn(CC(=O)NCc3ccccn3)c(=O)c2c1S(=O)(=O)N1CCOCC1` the figure was -0.92% (inactive); with `Nn1c(SCC(=O)N2CCCCCC2)nnc1-c1ccncc1`, 2.98% (inactive); with `Cc1ccc(S(=O)(=O)N2[C@@H](c3ccccc3)C(C(=O)O)=CC[C@H]2c2ccc(Cl)cc2)cc1`, 17.2% (inactive).
The same measure for `Cc1ccc([C@@H]2CC=C(C(=O)O)[C@H](c3ccc(Cl)cc3)N2S(=O)(=O)c2ccc(C)cc2)cc1`: 21.6% (inactive); for `Cc1ccc(C(=O)COC(=O)CNC(=O)CNC(=O)c2ccc(C)cc2)cc1`: 10.1% (inactive).
With `COc1cc(NC(=O)c2cc([N+](=O)[O-])ccc2NC(=O)CN2CCN(c3ccccn3)CC2)cc(OC)c1` the figure was 2.42% (inactive); with `Cc1ccc(NC(=O)NCCN2CCCCC2)cc1`, 12.7% (inactive); with `Cc1cc(C)c(S(=O)(=O)NCCn2c(C)cc3ccccc32)c(C)c1`, 3.6% (inactive).
Turning to `NS(=O)(=O)c1ccc(-c2ccc(/C=C3\NC(=S)NC3=O)o2)cc1`, the inhibition is 34.2% (inactive).
Regarding `NS(=O)(=O)c1ccc(-c2ccc(/C=C3\C(=O)Nc4ccccc43)o2)cc1`, the inhibition is 3.06% (inactive).
The same measure for `COc1ccccc1/C=C/C(=O)N1CCCC1`: 16.6% (inactive); for `Cn1cc([N+](=O)[O-])c(C(=O)NC2CCCCCCC2)n1`: 11.7% (inactive).
With `CCOc1cc(N2CCOCC2)c(OCC)cc1NC(C)C(=O)N1CCN(CC)CC1` (stereo not given) the figure was 4.25% (inactive).
The same measure for `CCOc1cc(N2CCOCC2)c(OCC)cc1NS(=O)(=O)c1cc(NC(C)=O)ccc1OC`: 9.72% (inactive); for `O=S(=O)(Nc1ccc(N2CCOCC2)cc1)c1ccc(Cl)s1`: 36.6% (inactive).
Regarding `CCOc1cc(N2CCOCC2)c(OCC)cc1NC(=O)C(C)C`, the inhibition is 5.9% (inactive).
Take `COc1ccccc1CNC(=O)C(CC(C)C)NC(=O)C1CCC(C)CC1` (stereo not given): the inhibition was 12.9% (inactive).
With `COc1ccc(/C=N/NC(=O)Cc2csc(Nc3cccc(C(F)(F)F)c3)n2)c(OC)c1` the figure was 4.64% (inactive); with `O=C(O)C1Nc2c(C(F)(F)F)ccc(Cl)c2C2C=CCC12` (stereo not given), 17.1% (inactive); with `O=C(O)C1Nc2c(C(=O)N3CCOCC3)cccc2C2C=CCC12` (stereo not given), 34.2% (inactive).
The same measure for `CCOC(=O)C1Nc2c(F)cc(C)cc2C2C=CCC12` (stereo not given): 26% (inactive).
With `CCOC(=O)C1Nc2ccc(Br)cc2C2C=CCC12` (stereo not given) the figure was 7% (inactive); with `CCNc1ccc(C(=O)OCC)cc1NC(=O)c1cccc(S(=O)(=O)N(C)c2ccccc2)c1`, -1.52% (inactive).
On to `CC1CN(CCOCCSc2ccccc2)CC(C)O1` (stereo not given), for which the inhibition is -2.63% (inactive).
With `COC(=O)CNc1cc(S(=O)(=O)N2CCCCC2)ccc1Oc1cccc(C)c1` the figure was 5.08% (inactive); with `COc1ccc(Cn2c(-c3ccc(OC)cc3)nc3c(c(=O)c4ccccc4n3C)c2=O)cc1`, 4.69% (inactive); with `c1ccc2c(NCCCN3CCOCC3)c3ccccc3nc2c1`, 3.76% (inactive).
For the molecule `Cc1csc2c(NCCCN3CCOCC3)ncnc12`, the inhibition is 5.93% (inactive).
